The full list was thinned out, with hits kept by preference.
Pf Dd2 inh – blocks in vitro growth of P. falciparum Dd2; actives 4.3% (n = 120,000); AID 1347417; P. falciparum Dd2 growth, SYBR Green, 72 h; Potency, µM (titrated, usually from 28.9 µM), hits mostly inhibitors; active = well fitted inhibition curve with a large enough effect; also: nearly all actives have a fitted effect of over 65% in size
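Readout: SYBR Green fluorescence, 485 nm excitation, 535 nm emission, after ~16 h lysis at 37C. Before that, Dd2-infected red cells (2.5% hematocrit) grew 72 h with compound, 29 uM top final concentration.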
Numbers stand for hits; - = inactive; [ ] = remark or other dose.

SMILES	Pf Dd2 inh
CC(=O)Nc1ccc(CN2CCCC3(Cc4ccccc4CNC3=O)C2)cc1 (centres undefined)	-
Cc1nnnn1CCCN1CCC2(CCC(=O)N(CC(C)O)C2)CC1 (centres undefined)	-
CCn1cc(C(=O)N2CCN(c3cc(C)ccc3C)CC2)c(=O)c2cc(S(=O)(=O)N3CCOCC3)ccc21	-
CC(C)c1nc2c(c(-c3ccc(O)cc3)n1)CN(Cc1cccc(C(F)(F)F)c1)CC2	2.5µM
Cc1nc2cccnc2n1CC1CCCN(S(=O)(=O)c2ccc(CC(C)C)cc2)C1 (centres undefined)	6.3µM
CCC(C)NC(=O)C1COC2(CCC(C)CC2)N1C(=O)c1ccccc1F (centres undefined)	-
CCOc1ccccc1C(=O)N1CCN(CCc2ccccn2)CC1	4µM
CN(Cc1ccccc1)C(=O)CCNc1c(-c2cccc(F)c2)nc2cnccn12	-
COc1ccc(CNC(=O)Cn2c(=O)oc3cc(S(=O)(=O)N4CCCC4)ccc32)cc1	-
Cc1cc(C(N)=O)c(-c2c(C)n[nH]c2C)nc1C	-
CCOc1ccccc1C(=O)Nc1ccc(S(=O)(=O)Nc2nc(C)cc(C)n2)cc1	-
Cc1cn2nc(C(=O)Nc3ccc(F)cc3C)cc2c(N2CCSCC2)n1	-
C=CCc1ccccc1OCCN(C)Cc1ncnn1CC	-
O=C(NCCSc1c(-c2ccccc2)[nH]c2ccccc12)c1ccc(S(=O)(=O)N2CCOCC2)cc1	10µM
O=C1[C@@H]2C[C@@H](O)CN2C2(CN(Cc3cccnc3)C2)C(=O)N1Cc1ccccc1	-
CN1CCC(C(=O)N[C@@H]2CN(c3ncccn3)C[C@H]2CO)CC1	-
O=C(Nc1cccc(C(F)(F)F)c1)c1ccc2snnc2c1	-
Cc1ccc(-c2cnc(C3CC3)o2)cc1S(=O)(=O)Nc1cccc(C#N)c1	-
COc1ccc(-c2ccccc2NC(=O)C2CCCN(Cc3cccc(F)c3F)C2)cc1 (centres undefined)	-
COc1cccc(CN(Cc2cccnc2)C(=O)C2CNCCO2)c1OC (centres undefined)	-
COc1cccc(C(=O)N2CC(F)(F)C[C@H]2c2nc(C)no2)c1OC	-
O=C1CN(C(=O)c2csc3nc(-c4ccc(C(F)(F)F)cc4)cn23)CCCN1	-
CC1(C(=O)NCc2ccncc2)CCCc2cnc(NCc3ccccc3)nc21 (centres undefined)	-
COc1cccc(NC(=O)N(C)CC2CCOCC2)c1	-
CCNC(=O)c1cccnc1OC1CCN(C(=O)c2ccnn2C)C1 (centres undefined)	-
SMILES	Pf Dd2 inh
CN(Cc1ccccc1)C(=O)C[C@@H]1CCNC[C@@H]1Cc1cc(CSc2ccccc2)on1	10µM
Cn1nccc1C(=O)N1CCC(c2cc(-c3ccc(F)cc3)n[nH]2)CC1	-[5.79 µM]
COc1ccc(CN2C(=O)[C@@H]3C[C@@H](O)CN3C3(CN(Cc4cnc5ccccc5c4)C3)C2=O)cc1	7.1µM
Clc1ccc(CCNC(c2nnc(-c3ccccc3)o2)c2ccccc2Cl)cc1 (centres undefined)	11µM
COc1ccccc1-c1ncc2c(n1)OCCN(c1cccc(C(F)(F)F)c1)C2=O	-
COc1cc2cc(CNc3ccccc3)c(=O)n(CC(=O)Nc3cc(C)cc(C)c3)c2cc1OC	11.2µM
COCCNC(=O)C1CCN(C(=O)c2ncn3c2COC(c2ccc(F)cc2)C3)CC1 (centres undefined)	-
O=C(Nc1ccc2c(c1)CN(Cc1ccccc1F)C(=O)CO2)c1ccc(Cl)cc1	-
COc1ccc(C(=O)NC(C(=O)NC(C)C(C)C)C2CCN(C(=O)CC(C)(C)C)CC2)cc1 (centres undefined)	-
Cc1ccc(Cl)cc1N1CCN(C(=O)CCSCc2ccccc2F)CC1	-
CNC(=O)[C@@H]1CN(C(=O)c2cccc(OC(F)(F)F)c2)C[C@H]1CO	-
Cn1ncc2c(C(=O)NCCc3ccc(Cl)cc3)cc(C(C)(C)C)nc21	-
COC[C@@H]1CN(C(=O)c2ncccc2C)C[C@H]1c1nc(C2CC2)no1	-
O=C(Cn1ccn2nc(-c3ccc(F)cc3)c(CO)c2c1=O)Nc1ccc(F)c(F)c1	-
Cn1ncc(N2CCCC(CC(=O)NCCc3ccccc3)C2)cc1=O (centres undefined)	-
CC(C)NC(=O)c1ccc(Cn2c(SCc3ccc(F)cc3)nc3cccnc32)cc1	-
Cc1ccc(N2C(=O)CSC23C(=O)N(Cc2ccccc2F)c2ccccc23)cc1F (centres undefined)	-
O=C(N1CCCCC1)C1(CCO)CC12CCOCC2 (centres undefined)	-
O=C(Nc1ccc(F)cc1)c1ccn2nccc2c1	-
COc1ccc(-c2noc(-c3cccn3CC(=O)Nc3ccc(F)cc3)n2)cc1F	3.2µM
CN(Cc1ccccc1)C1(C(=O)NC2CCC(O)CC2)Cc2ccccc2C1 (centres undefined)	-
O=C(c1ccc(C(F)(F)F)cc1)N1CCn2c(nn(-c3ccc(F)cc3F)c2=O)C1	-
COc1cccc(C(=O)N2CCC(C(=O)Nc3cccc(Cl)c3)CC2)c1	-
COc1ccccc1C(=O)N1CCC2(CC(c3cccc(C(F)(F)F)c3)=NO2)C1 (centres undefined)	-
O=C(c1ccccn1)N1CCC(c2nc(-c3cccnn3)no2)CC1	-

Screens from PubChem BioAssay.
